Giardia killer: Small Molecules that selectively kill Giardia lamblia: qHTS. Giardia lamblia trophozoite viability. activity change, % at 7.66 µM, hits read low. actives 0.15% (n = 340,000); in the data active means activity change below about -80%; inconclusive means between about -30% and that limit;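 further: parasites exposed to compound for two days anaerobically before the ATP read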
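Anaerobic 48 hrs incubation at 37 deg C of 100 trophozoites/well with test compounds; ATPLite 1-Step luminescence, 15-30 min RT, reports cellular ATP as viability.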
ELG1 repair inh: qHTS screen for small molecules that inhibit ELG1-dependent DNA repair in human embryonic kidney (HEK293T) cells expressing luciferase-tagged ELG1. HEK293T ELG1-luciferase reporter, luminescence, 16 h; DNA damage induced by 5-fluorouridine. Potency, µM (titrated, usually from 46.1 µM), actives largely listed as inhibitors. actives 2.3% (n = 330,000). AID 504467, 2011; further: nearly all actives have a fitted effect of over 55% in size
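Luminescence from the luciferase reporter, measured 30 min after ONE-Glo reagent at room temperature, was the read-out. Beforehand, 2,000 cells per well were exposed for 16 hr at 37 °C to 5-fluorouridine together with compound or vehicle.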
Sfp inh: qHTS Assay for Inhibitors of Bacillus subtilis Sfp phosphopantetheinyl transferase (PPTase) | 4'-phosphopantetheinyl transferase ffp (Bacillus subtilis), Q9F4F7 | Biochemical Sfp PPTase activity, qHTS | Potency, µM, actives largely listed as inhibitors | actives 3.5% (n = 310,000);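 further: the enzyme is Sfp with the accession as filed and its product quenches rhodamine fluorescence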
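Fluorescence-quenching assay with 15 nM Sfp, 5 uM rhodamine-CoA and 12.5 uM BHQ-2-labelled ybbR peptide in pH 7.6 Hepes/MgCl2 buffer. Enzyme was pre-incubated with compound for 15 min at room temperature. Rate was taken from the 30-min fluorescence change (525/598 nm).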
FBPA coupling cs: qHTS Assay for Inhibitors of Fructose-1,6-bisphosphate Aldolase from Giardia Lamblia: Coupling assay counterscreen; coupling enzyme system counterscreen, AmpLite Red fluorescence; activity change, negative = inhibition, % at 58.2 µM, hits read low; actives 0.67% (n = 290,000); AID 2472, 2010; in the data active means activity change below about -30%
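Counterscreen lacking aldolase: glyceraldehyde-3-phosphate coupling-enzyme reagent preincubated 10 min at RT with compound (at 57.5 uM final), then substrate/coupling system with AmpLite Red added; fluorescence read at 525/598 nm after 20 min RT.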
ELG1 FLuc counter: qHTS screen for small molecules that inhibit ELG1-dependent DNA repair: Hit Confirmation in Cell-Based Luciferin Assay; shares compounds with ELG1 repair inh; cell-free firefly luciferase luminescence counter-screen, ViewLux; Potency, µM (top dose mostly 46.1 µM), hits mostly inhibitors; actives 3% (n = 350); AID 624247, 2012
ELG1 Luc conf: HTS assay for small molecules that inhibit ELG1-dependent DNA repair in human embryonic kidney (HEK293T) cells expressing luciferase-tagged ELG1: Hit Confirmation. shares compounds with ELG1 repair inh. HEK293T ELG1-luciferase levels, luminescence; cells co-treated with 5-fluorouridine. AID 624248, 2012. actives 68% (n = 670). Potency, µM (doses to about 46.1 µM), usual class: inhibitors; further: nearly all actives have a fitted effect of over 55% in size
Target sequence (Q96QE3 whole entry, looked up): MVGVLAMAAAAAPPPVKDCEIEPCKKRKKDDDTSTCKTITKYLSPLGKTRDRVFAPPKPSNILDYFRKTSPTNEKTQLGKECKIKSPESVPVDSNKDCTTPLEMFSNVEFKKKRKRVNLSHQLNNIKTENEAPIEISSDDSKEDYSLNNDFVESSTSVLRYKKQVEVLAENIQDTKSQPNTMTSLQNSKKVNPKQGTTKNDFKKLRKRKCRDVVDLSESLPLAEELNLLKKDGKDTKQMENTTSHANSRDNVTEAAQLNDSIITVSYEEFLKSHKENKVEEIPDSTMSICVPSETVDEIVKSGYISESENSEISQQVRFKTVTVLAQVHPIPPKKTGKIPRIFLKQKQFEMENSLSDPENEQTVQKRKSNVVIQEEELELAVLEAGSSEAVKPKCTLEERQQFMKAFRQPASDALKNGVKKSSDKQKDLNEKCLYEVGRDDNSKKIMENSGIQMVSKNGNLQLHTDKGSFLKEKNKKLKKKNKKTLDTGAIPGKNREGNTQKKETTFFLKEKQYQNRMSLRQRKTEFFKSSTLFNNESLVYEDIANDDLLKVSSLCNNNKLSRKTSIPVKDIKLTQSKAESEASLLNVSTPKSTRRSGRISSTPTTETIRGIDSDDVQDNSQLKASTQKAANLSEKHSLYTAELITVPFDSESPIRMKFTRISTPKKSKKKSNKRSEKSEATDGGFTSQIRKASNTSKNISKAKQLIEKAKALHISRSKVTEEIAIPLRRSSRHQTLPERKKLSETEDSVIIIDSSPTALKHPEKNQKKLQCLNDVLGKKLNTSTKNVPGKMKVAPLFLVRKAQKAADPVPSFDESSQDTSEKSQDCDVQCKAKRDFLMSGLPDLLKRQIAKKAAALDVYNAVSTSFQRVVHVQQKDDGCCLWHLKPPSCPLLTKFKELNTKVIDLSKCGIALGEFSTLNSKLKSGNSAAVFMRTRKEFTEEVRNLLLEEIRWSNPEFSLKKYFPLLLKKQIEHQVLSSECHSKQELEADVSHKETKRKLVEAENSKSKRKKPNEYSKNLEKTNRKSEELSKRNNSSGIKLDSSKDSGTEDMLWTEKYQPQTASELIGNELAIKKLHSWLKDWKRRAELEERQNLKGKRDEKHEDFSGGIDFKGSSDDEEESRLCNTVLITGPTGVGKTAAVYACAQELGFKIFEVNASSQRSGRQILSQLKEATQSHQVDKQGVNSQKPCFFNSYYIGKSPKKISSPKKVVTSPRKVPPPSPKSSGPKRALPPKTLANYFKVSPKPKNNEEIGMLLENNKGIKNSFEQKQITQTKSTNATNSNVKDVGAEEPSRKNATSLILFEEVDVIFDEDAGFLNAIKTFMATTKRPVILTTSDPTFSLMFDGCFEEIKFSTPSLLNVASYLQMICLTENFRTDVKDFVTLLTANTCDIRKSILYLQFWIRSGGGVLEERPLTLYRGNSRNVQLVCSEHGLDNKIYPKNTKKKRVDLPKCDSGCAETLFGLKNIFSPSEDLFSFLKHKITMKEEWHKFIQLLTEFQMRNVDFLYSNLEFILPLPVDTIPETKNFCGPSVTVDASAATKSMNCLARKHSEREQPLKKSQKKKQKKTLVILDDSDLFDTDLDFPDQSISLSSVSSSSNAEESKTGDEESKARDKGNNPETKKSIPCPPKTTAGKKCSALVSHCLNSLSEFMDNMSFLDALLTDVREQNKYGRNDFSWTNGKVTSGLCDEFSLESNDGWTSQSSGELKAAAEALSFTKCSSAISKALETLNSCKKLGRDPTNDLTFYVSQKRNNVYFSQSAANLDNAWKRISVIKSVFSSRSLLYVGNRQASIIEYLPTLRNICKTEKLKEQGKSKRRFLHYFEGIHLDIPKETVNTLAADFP
ELG1 MMS Luc: inhibits ELG1-dependent repair under MMS stimulation in HEK293T cells; actives 53% (n = 670); Potency, µM (highest dose often 46.1 µM), hits mostly inhibitors; HEK293T luciferase-tagged ELG1 level, MMS stimulated; AID 624249; shares compounds with ELG1 repair inh; further: nearly all actives have a fitted effect of over 60% in size
ELG1 5FU viab: qHTS screen for small molecules that inhibit ELG1-dependent DNA repair: Hit Confirmation with 5FU Viability; shares compounds with ELG1 repair inh; 670 tested, under 10 active; Potency, µM (highest dose often 46.1 µM), usual class: cytotoxic; cell viability with 5-FU, ELG1-dependent repair; AID 624250, 2012;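 further: ELG1-luc HEK293T cells cotreated with 5-fluorouridine at 10 µM final; viability measured 16 h after compound addition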
ELG1 MMS cell: qHTS screen for small molecules that inhibit ELG1-dependent DNA repair: Hit Confirmation with MMS Viability. Cell viability with MMS, ELG1-dependent DNA repair. shares compounds with ELG1 repair inh. actives 33% (n = 670). Potency, µM (highest dose often 46.1 µM), most hits filed as cytotoxic;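 further: ELG1-luc HEK293T cells co-treated with 10 µM MMS; viability read 16 h after compound addition; nearly all actives have a fitted effect of over 60% in size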
Cell viab unstim: qHTS screen for small molecules that inhibit ELG1-dependent DNA repair: Hit Confirmation with Unstimulated Viability Assay | shares compounds with ELG1 repair inh | cell viability counter-screen, unstimulated, luminescence | Potency, µM (highest dose often 45.9 µM), actives largely listed as cytotoxic | actives 8% (n = 900) | AID 624252, 2012;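 further: compound exposure lasted 16 hours before reading; nearly all actives have a fitted effect of over 55% in size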
FLuc biochem: qHTS screen for small molecules that inhibit ELG1-dependent DNA repair: Hit Confirmation in Biochemical Luciferin Assay; AID 624253, 2012; shares compounds with ELG1 repair inh; Potency, µM (highest dose often 57.5 µM), actives largely listed as inhibitors; actives 10% (n = 350); purified firefly luciferase, luminescence counter-screen
A number is an active result. Sampled rows, rich in hits. Any-hit rate of the full collection: about 5.5%. Unless noted, the call rests on the fitted dose curve; in most records, active means well fitted curve in the direction sought with a large enough effect; inconclusive means small, poorly fitted or top-dose-only effect, or another doubt; inactive means no such curve, though single readings can be large; an effect the other way counts as inactive or inconclusive.

What do the screens show for `CCN(C[C@H]1N[C@@](CC)(C(=O)OC)[C@H]2C(=O)N(Cc3ccccc3)C(=O)[C@@H]12)C(=O)c1ccc(C(C)(C)C)cc1`?
Giardia killer: inactive; ELG1 repair inh: 3.7µM; ELG1 Luc conf: inconclusive; ELG1 MMS Luc: 7.1µM; ELG1 5FU viab: inactive; ELG1 MMS cell: inconclusive; Cell viab unstim: 25µM

What do the screens show for `CCCCCCCCCCCCCCC(C(=O)OC)C(O)(CC(=O)OC)C(=O)OC` (configuration not stated)?
Sfp inh: inactive; FBPA coupling cs: inactive

How did Cc1ccc(/C=C/C(=O)Nc2cc(=O)n(C)c(=O)n2C)o1 do in these assays?
Giardia killer: inactive; ELG1 repair inh: inconclusive; Sfp inh: inactive; FBPA coupling cs: inactive

How did CC(C)(C)OC(=O)NCCCCCNC(=O)c1ncn(Cc2ccccc2)c1C(=O)NCCCCCNC(=O)OC(C)(C)C do in these assays?
Giardia killer: inactive; ELG1 repair inh: 4.11µM; ELG1 Luc conf: 7.05µM; ELG1 MMS Luc: inactive; ELG1 5FU viab: inconclusive; ELG1 MMS cell: inconclusive; Cell viab unstim: inactive

How did O=C1/C(=C/c2ccccn2)SC(=S)N1Nc1ncc(C(F)(F)F)cc1Cl do in these assays?
Giardia killer: inactive

Results for O=C(NCCCN1CCOCC1)c1ccc(/C=C2\Oc3ccccc3N(Cc3ccccc3F)C2=O)cc1 ?
Giardia killer: inactive; ELG1 repair inh: inactive; Sfp inh: inactive; FBPA coupling cs: inactive

How did CN(C)S(=O)(=O)N1CCC(Oc2ccc(C(=O)N3CCCCCCC3)cc2)CC1 do in these assays?
Giardia killer: inactive; ELG1 repair inh: inconclusive; Sfp inh: inactive

Results for COc1ccc(C2CC(c3ccccc3)Oc3c(C)ccc(C)c32)cc1 (configuration not stated) ?
Giardia killer: inactive; Sfp inh: inactive; FBPA coupling cs: inactive

Results for CCc1ccc(NC(=O)CNC(=O)c2nn(-c3ccc(OC)cc3)c(=O)c3ccccc23)cc1 ?
Giardia killer: inactive; ELG1 repair inh: inactive; Sfp inh: inactive; FBPA coupling cs: inactive; ELG1 FLuc counter: inactive; ELG1 Luc conf: 14.1µM; ELG1 MMS Luc: inactive; ELG1 5FU viab: inconclusive; ELG1 MMS cell: inactive; Cell viab unstim: inconclusive; FLuc biochem: inactive

How did C=CCn1c(Oc2ccccc2F)nc2c1c(=O)n(C)c(=O)n2C do in these assays?
Giardia killer: inactive; ELG1 repair inh: 4.11µM; Sfp inh: inactive; FBPA coupling cs: inactive; ELG1 Luc conf: 17.7µM; ELG1 MMS Luc: 19.9µM; ELG1 5FU viab: inconclusive; ELG1 MMS cell: inactive; Cell viab unstim: inactive

How did Cn1ncc(Br)c1C(=O)N/N=C/c1cccc(OC2CSC2)c1 do in these assays?
Giardia killer: inactive; ELG1 repair inh: 4.1µM; Sfp inh: inactive; FBPA coupling cs: inactive; ELG1 Luc conf: inactive; ELG1 MMS Luc: inactive; ELG1 5FU viab: inactive; ELG1 MMS cell: inconclusive; Cell viab unstim: inactive

Results for O=C(O)c1cccc(Nc2nc(N3CCOCC3)nc(N3CCOCC3)n2)c1 ?
Giardia killer: inactive; ELG1 repair inh: inactive; Sfp inh: inactive; FBPA coupling cs: inactive; ELG1 FLuc counter: inactive; ELG1 Luc conf: inactive; ELG1 MMS Luc: inactive; ELG1 5FU viab: inactive; ELG1 MMS cell: inactive; Cell viab unstim: inactive; FLuc biochem: inactive

Results for COc1cnc(-c2ccccn2)nc1Sc1ccc(Cl)cc1 ?
Giardia killer: inactive; ELG1 repair inh: 0.37µM; Sfp inh: inactive; FBPA coupling cs: inactive; ELG1 FLuc counter: inactive; ELG1 Luc conf: 28µM; ELG1 MMS Luc: inconclusive; ELG1 5FU viab: inactive; ELG1 MMS cell: inactive; Cell viab unstim: inactive; FLuc biochem: inactive

What do the screens show for `O=C(NCC(c1ccco1)N1CCc2ccccc2C1)C(=O)Nc1ccccc1` (configuration not stated)?
Giardia killer: inactive; ELG1 repair inh: inconclusive

How did Cn1c(=O)c2c(nc(CN3CCc4ccccc4C3)n2Cc2ccccc2F)n(C)c1=O do in these assays?
Giardia killer: inactive; ELG1 repair inh: inconclusive; Sfp inh: inactive; FBPA coupling cs: inactive; ELG1 Luc conf: 8.9µM; ELG1 MMS Luc: inactive; ELG1 5FU viab: inconclusive; ELG1 MMS cell: inactive; Cell viab unstim: inactive

What do the screens show for `COc1cccc(-c2nc3c(c(SCC(=O)N4CCOCC4)n2)Cc2c(CO)cnc(C)c2O3)c1`?
Giardia killer: inactive; ELG1 repair inh: 4.6µM; Sfp inh: inactive; ELG1 FLuc counter: inactive; ELG1 Luc conf: 3.2µM; ELG1 MMS Luc: 14µM; ELG1 5FU viab: inconclusive; ELG1 MMS cell: inconclusive; Cell viab unstim: inconclusive; FLuc biochem: inactive

What do the screens show for `COc1cc(-c2cc(C(=O)Nc3cc(S(=O)(=O)N4CCOCC4)ccc3C)c3ccccc3n2)cc(OC)c1OC`?
Giardia killer: inactive; ELG1 repair inh: 3.7µM; ELG1 Luc conf: 5µM; ELG1 MMS Luc: inconclusive; ELG1 5FU viab: inconclusive; ELG1 MMS cell: inactive; Cell viab unstim: inconclusive

Results for CCOC(=O)c1cc(-c2cc(OC)c(OC)c(OC)c2)nc2c1c(=O)[nH]c(=O)n2Cc1ccccc1 ?
Giardia killer: inactive; ELG1 repair inh: inactive; Sfp inh: inactive; FBPA coupling cs: inactive; ELG1 FLuc counter: inactive; Cell viab unstim: inconclusive; FLuc biochem: inactive

Results for COC1=C(OC)C(=O)C(C/C=C(\C)CC/C=C(\C)CC/C=C(\C)CC/C=C(\C)CC/C=C(\C)CC/C=C(\C)CC/C=C(\C)CC/C=C(\C)CC/C=C(\C)CCC=C(C)C)=C(C)C1=O ?
Sfp inh: inactive; FBPA coupling cs: inactive
